# Test results taken from PubChem BioAssay.
# Activity calls are given as the source filed them.
# Legend:
# Albumin (Bos taurus) = Albumin (Bos taurus) (UniProt P02769); assay: bovine serum albumin binders on microarray, profiling panel, artefact control for SMM control protein annotation, biochemical, small-molecule microarray, Alexa647 label, 635/667 nm fluorescence (AID 1118); settings: BSA-A647 binding, fluorescence 635 nm, higher = more signal;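 note: score merges 667 nm emission intensity and signal-to-noise per printed compound spot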
# Albumin (Bos taurus), sequence (P02769 whole entry, looked up): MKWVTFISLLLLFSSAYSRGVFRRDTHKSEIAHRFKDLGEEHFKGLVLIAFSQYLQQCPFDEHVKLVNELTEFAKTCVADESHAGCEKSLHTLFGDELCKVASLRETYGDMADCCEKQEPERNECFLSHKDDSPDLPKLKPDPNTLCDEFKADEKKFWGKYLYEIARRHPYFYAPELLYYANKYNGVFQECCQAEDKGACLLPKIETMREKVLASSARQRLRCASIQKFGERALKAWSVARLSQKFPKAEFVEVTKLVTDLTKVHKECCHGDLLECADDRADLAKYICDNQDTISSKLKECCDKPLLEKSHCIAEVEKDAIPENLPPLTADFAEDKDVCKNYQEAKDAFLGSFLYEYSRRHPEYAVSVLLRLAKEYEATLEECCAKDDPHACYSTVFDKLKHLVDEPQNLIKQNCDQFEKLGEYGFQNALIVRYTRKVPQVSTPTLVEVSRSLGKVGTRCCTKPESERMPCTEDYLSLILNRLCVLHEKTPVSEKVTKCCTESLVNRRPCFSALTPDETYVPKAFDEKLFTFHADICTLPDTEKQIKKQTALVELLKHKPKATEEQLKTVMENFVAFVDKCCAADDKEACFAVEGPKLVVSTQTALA
# [1] = small-molecule microarray binders of probe aXIP, primary screen, biochemical, NeuroSMM set, 635/667 nm fluorescence (AID 1119); settings: higher = more signal, called active from +8 up or from −8 down;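 note: probe is the protein aXip251-270 applied at 1 µg/mL to compound-printed slides; binding of probe to printed compounds measured as 667 nm fluorescence plus signal to noise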
# [2] = small-molecule binders of probe aNOTCH3, primary screen, biochemical, small-molecule microarray, 635/667 nm fluorescence (AID 1120); settings: higher = more signal;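 note: probe is a biotin-tagged antibody raised against NOTCH3 rather than NOTCH3 protein; score merges spot fluorescence near 667 nm with spot signal to noise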
# [3] = small-molecule binders of probe aNOTCH2, primary screen, biochemical, small-molecule microarray, 635/667 nm fluorescence (AID 1121); settings: higher = more signal;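 note: score merges feature fluorescence read at 667 nm with its signal to noise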
# [4] = biological target: Carbonic anhydrase 2 (Homo sapiens) (UniProt P00918); assay: CAII small-molecule binders, profiling panel, biochemical, small-molecule microarray, Alexa647-labelled CAII (AID 1122); settings: CAII-A647 binding fluorescence, higher = more signal
# [5] = COS7 lysate on small-molecule microarray, probe aHis, 635 nm (AID 1123); settings: COS7 cell lysate, fluorescence, higher = more signal;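 note: z-score combines 667nm fluorescence intensity with signal-to-noise per printed compound spot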
# [6] = compound binding in COS7 lysate, probe aLAP1, primary screen, cell lysate, small-molecule microarray (AID 1124); settings: probe aLAP1, fluorescence, higher = more signal;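 note: lysate comes from COS7 cells expressing LAP1 and is applied at 0.3 µg/mL; score merges spot fluorescence near 667 nm with signal-to-noise over triplicate slides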
# Sam68 (KHDRBS1) = assay: Sam68 small-molecule binders, primary screen, biochemical, small-molecule microarray, 635 nm fluorescence (AID 1125); settings: small-molecule microarray binding, higher = more signal;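 note: score merges 667 nm channel intensity with signal to noise over triplicate slides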
# [7] = tested on: Chordin-like protein 2 (CHRDL2); assay: CHRDL2 small-molecule binders, primary screen, biochemical, small-molecule microarray, 635 nm fluorescence (AID 1126); settings: small-molecule microarray binding, fluorescence 635 nm; higher = more signal;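 note: printed compound slides probed with Chrdl2 protein at 4 µg/mL for 1 h at 4 C; score merges 667 nm emission intensity with signal to noise over three replicate slides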
# [8] = biological target: Concanavalin-A (Canavalia ensiformis) (UniProt P02866); assay: ConA small-molecule binders, primary screen, artefact control for SMM control protein annotation, biochemical, small-molecule microarray, Alexa647 label, 635 nm (AID 1127); settings: ConA-A647 binding fluorescence, higher = more signal;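 note: z combines 667 nm emission intensity with signal-to-noise across three replicate slides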
# Concanavalin-A (Canavalia ensiformis), sequence (P02866 whole entry, looked up): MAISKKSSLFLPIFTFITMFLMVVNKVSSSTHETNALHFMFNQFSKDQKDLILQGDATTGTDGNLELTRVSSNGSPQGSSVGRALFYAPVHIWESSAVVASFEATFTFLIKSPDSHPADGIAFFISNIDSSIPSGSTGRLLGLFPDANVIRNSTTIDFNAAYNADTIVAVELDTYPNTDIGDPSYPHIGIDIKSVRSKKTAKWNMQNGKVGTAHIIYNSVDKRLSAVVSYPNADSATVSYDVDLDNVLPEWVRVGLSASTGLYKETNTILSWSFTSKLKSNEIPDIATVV
SMILES,composite z-score (Albumin (Bos taurus)),composite Z-score [1],composite z-score [2],composite z-score [3],composite z-score [4],composite z-score [5],composite z-score [6],composite z-score (Sam68 (KHDRBS1)),composite z-score [7],composite z-score [8]
Cc1ccc(S[C@]2(C(=O)NCCN3CCOCC3)CC(=O)N(Cc3ccccc3Cl)[C@@H]2c2ccc(CO)cc2)cc1,0.429,-0.0407 (inactive),-0.0362,-0.133,0.686,0.776,0.0897,-0.541,-1.2,-0.199
CN(C)CCCNC(=O)[C@@]1(C)c2ccccc2C(=O)N(Cc2cc(F)cc(C(F)(F)F)c2)[C@H]1c1ccc(CO)cc1,0.56,0.101 (inactive),-0.159,-0.0895,0.769,-0.065,0.457,0.303,-1.66,-0.282
COCCOC(=O)N1C(=O)[C@@]2(c3cc(C#Cc4ccc(OC)cc4)ccc31)[C@H](c1ccccc1OCCO)N1[C@H](c3ccccc3)[C@H](c3ccccc3)OC(=O)[C@H]1[C@@H]2C(=O)N1CCN(c2ncccn2)CC1,0.322,0.179 (inactive),-0.0288,-0.131,0.336,0.572,0.141,0.866,0.0135,0.923
COC(=O)[C@@]1(Cc2ccc(F)cc2)[C@@H]2[C@@H](CC(=O)[C@H]2CC(=O)C(=O)N(C)C)CN1C(=O)c1ccccc1,0.998,0.742 (inactive),0.245,-0.041,0.73,2.84,-0.171,1.34,-0.633,1.1
O=C(NCC(F)(F)F)[C@@H]1c2ccccc2C(=O)N(C2CCCCC2)[C@H]1c1ccc(CO)cc1,0.558,0.35 (inactive),-0.0313,-0.0942,0.667,-0.0286,-0.797,0.314,-0.615,1.11
COCCOC(=O)N1C(=O)[C@@]2(c3cc(C#CCCO)ccc31)[C@H](C(=O)N1CCN(c3ncccn3)CC1)[C@H]1C(=O)O[C@H](c3ccccc3)[C@H](c3ccccc3)N1[C@@H]2c1ccccc1OCCO,0.922,-0.07 (inactive),0.195,-0.134,0.582,1.76,0.186,1.31,0.207,1.14
COc1ccc(C(O)C2C=CC3C(=O)NC(=O)C3N2Nc2ccccn2)c2ccccc12 (stereo not given),0.304,0.224 (inactive),-0.0431,-0.101,0.879,0.452,-0.14,-0.328,0.485,0.495
O=C1O[C@H](c2ccccc2)[C@H](c2ccccc2)N2[C@H]1[C@@H](C(=O)O)[C@]1(C(=O)Nc3ccc(C#CCCO)cc31)[C@H]2c1ccc(O)cc1,0.279,0.0575 (inactive),-0.0014,-0.0467,0.501,0.651,0.514,0.0673,-0.823,-0.161
C=CCOC(=O)[C@@H]1[C@H]2C(=O)O[C@H](c3ccccc3)[C@H](c3ccccc3)N2[C@H](c2ccc(OCCOC(=O)[C@@H]3C[C@@H]4C(=O)N[C@@H](CCCCN(C)C)C(=O)N4[C@@H]3c3ccc(O)cc3)cc2)[C@@]12C(=O)Nc1ccc(I)cc12,0.848,0.412 (inactive),0.0738,-0.177,0.275,1.83,-0.157,1.29,1.15,1.16
CCCC[C@H]1OB(O)C[C@H]2C1=C(COc1ccccc1)C[C@H]1C(=O)N(C)C(=O)[C@H]12,-0.137,-0.252 (inactive),-0.0046,-0.0596,-0.0293,0.486,0.0594,-0.348,0.497,-0.271
C=CCNC(=O)[C@H]1[C@@H]2C(=O)O[C@@H](c3ccccc3)[C@@H](c3ccccc3)N2[C@@H](c2ccc(O)cc2)[C@]12C(=O)N(C(=O)OCCOC)c1ccc(C#CCNC(N)=O)cc12,-0.213,0.384 (inactive),0.0955,0.0313,0.484,0.275,0.0793,1.13,0.64,0.932
COc1cc2c(cc1OC)CN(C(=O)[C@H]1[C@@H]3C(=O)O[C@@H](c4ccccc4)[C@@H](c4ccccc4)N3[C@@H](c3ccc(O)cc3)[C@]13C(=O)Nc1ccc(C#CC4=CCCCC4)cc13)CC2,0.672,0.721 (inactive),0.533,-0.0411,0.561,1.74,0.969,1.31,0.575,1.14
C[C@]1(C(=O)NC2CC2)c2ccccc2C(=O)N(Cc2cc(C(F)(F)F)cc(C(F)(F)F)c2)[C@H]1c1ccc(CO)cc1,-0.0744,0.676 (inactive),0.208,-0.0712,0.412,1.28,0.283,1.32,0.39,0.835
COC(=O)[C@@]1(Cc2ccccc2)[C@H]2c3cc(C(=O)N4CCCC4)n(Cc4cccc5ccccc45)c3C[C@H]2CN1C(=O)c1ccccc1,0.942,0.304 (inactive),1.44,0.707,0.741,1.54,0.539,0.621,-0.975,0.308
CC(C)c1ccc(NN2C(C(O)c3cc(C(F)(F)F)cc(C(F)(F)F)c3)C=CC3C(=O)N(c4ccccc4)C(=O)C32)cc1 (stereo not given),0.588,-0.117 (inactive),0.0203,0.0506,0.489,2.43,0.152,0.924,-0.219,0.568
[N-]=[N+]=NCc1ccccc1[C@@H]1OC(c2ccc(OCCCO)cc2)=N[C@]1(CCS(=O)(=O)c1ccccc1)C(=O)NCCN1CCOCC1,0.899,1.31 (inactive),0.576,0.0476,0.634,2.86,0.623,1.3,0.207,1.1

SMILES,composite z-score (Albumin (Bos taurus)),composite Z-score [1],composite z-score [2],composite z-score [3],composite z-score [4],composite z-score [5],composite z-score [6],composite z-score (Sam68 (KHDRBS1)),composite z-score [7],composite z-score [8]
CN(C)CCCNC(=O)[C@@]1(c2ccc([N+](=O)[O-])cc2)CC(=O)N(C2CCCCC2)[C@@H]1c1ccc(CO)cc1I,-0.13,-0.75 (inactive),-0.128,-0.124,0.397,1.7,0.742,1.34,0.096,1.15
COCCOC(=O)N1C(=O)[C@@]2(c3cc(C#CC4=CCCCC4)ccc31)[C@H](C(=O)Nc1nc3ccccc3s1)[C@H]1C(=O)O[C@H](c3ccccc3)[C@H](c3ccccc3)N1[C@@H]2c1ccc(OCCO)cc1,0.1,-0.114 (inactive),0.0286,-0.148,0.0924,0.417,0.338,1.16,0.984,1.03
COc1cc2c(cc1O)C(C1CC1)N(Cc1cc3c(cc1Br)OCO3)CC2 (stereo not given),0.137,-0.431 (inactive),-0.318,-0.0703,0.593,0.478,0.283,-1.09,-0.14,-0.207
CN1C(=O)C2C=CC(C(O)C3CCCCC3)N(Nc3ccc([N+](=O)[O-])cc3[N+](=O)[O-])C2C1=O (stereo not given),0.892,-0.131 (inactive),0.23,0.0302,0.732,2.62,0.605,1.31,-0.384,0.955
COC(=O)C(CC#Cc1ccc2c(c1)[C@]1(C(=O)N2)[C@H](c2ccc(O)cc2)N2[C@H](c3ccccc3)[C@H](c3ccccc3)OC(=O)[C@H]2[C@@H]1C(=O)Nc1nc2ccccc2s1)C(=O)OC,0.847,-0.516 (inactive),0.138,-0.0454,0.556,2.21,0.445,1.31,0.806,1.12
COc1ccc(C(=O)Nc2ccc(CN3C(=O)[C@@]4(O[C@@H](CCn5cc([C@H](O)c6ccccc6)nn5)[C@H]([Si](C)(C)c5ccc(OC)cc5)[C@H]4C)c4ccccc43)cc2)cc1,0.0961,0.611 (inactive),-0.0377,-0.124,0.563,1.39,0.0085,0.876,-0.238,0.399
CC(C)OC(=O)C=C1C[C@@H](c2ccccc2C(F)(F)F)O[C@@H](c2ccccc2C(F)(F)F)O1,0.629,-0.309 (inactive),-0.0044,-0.216,-0.0962,0.387,0.354,0.609,0.0577,0.257
CO[C@H]1O[C@H](CO)[C@@H](OC(=O)Nc2ccc(Br)cc2)[C@H](OC(=O)c2cc3ccccc3[nH]2)[C@H]1OC(=O)c1cc2ccccc2[nH]1,0.93,0.907 (inactive),-0.04,-0.101,0.386,1.25,0.451,1.33,0.283,1.14
CC(C)N1C(=O)c2ccccc2[C@](C)(C(=O)NCc2ccccc2)[C@@H]1c1ccc(CO)cc1,0.182,1.32 (inactive),-0.245,-0.0323,0.703,-0.129,0.967,-0.484,-0.798,-0.866
CC1CC/C=C\[C@H]2OC34C=CCN(C(C)(C)C)C(=O)[C@H]3N(CCCCCCO)C(=O)[C@@H]4C2C(=O)O1 (stereo not given in full),-0.805,-0.358 (inactive),-0.295,-0.114,0.932,0.178,0.843,-0.281,-1.07,-0.239
CN(C)C(=O)[C@]1(Cc2ccccc2N=[N+]=[N-])N=C(c2ccc(OCCCO)cc2)O[C@@H]1c1ccccc1,0.724,-0.316 (inactive),0.0522,-0.0013,0.623,2.22,0.644,1.31,0.0709,1.13
Cc1ccc(S[C@]2(C(=O)NCC(C)C)CC(=O)N(Cc3cc(C(F)(F)F)cc(C(F)(F)F)c3)[C@@H]2c2ccc(CO)cc2I)cc1,0.0274,0.786 (inactive),-0.188,-0.0415,0.89,0.234,0.77,-0.47,-1.76,-1.39
C=C(/C(=C/C[C@@H](OC(C)=O)c1ccc(OCCO)cc1)c1cnc2ccccc2c1)C(C)C,0.444,-0.199 (inactive),-0.0362,-0.17,0.425,0.387,-0.0638,0.713,0.159,0.806
N#Cc1ccc(NN2C(C(O)c3c(F)cccc3Cl)C=CC3C(=O)N(c4ccccc4)C(=O)C32)cc1 (stereo not given),1.09,0.238 (inactive),-0.095,0.0563,0.396,3.25,1.55,1.29,-0.768,1.13
CCCCC(=C=CC[C@@H](O)c1ccccc1OCCO)CCO,0.694,0.35 (inactive),-0.0321,-0.0928,0.726,1.1,0.257,0.0301,-0.638,-0.382
Cc1ccc(C(C)CC(O)C2C=CC3C(=O)N(C)C(=O)C3N2NC(=O)OC(C)(C)C)o1 (stereo not given),1.01,1.31 (inactive),0.18,-0.0925,0.642,2.44,0.934,1.21,0.541,1.05
